# The list is not random: actives were taken first. Their share in the collection is about 5.9%.
# Rtt109 HAT inh – inhibitors of Candida albicans Rtt109/Vps75 histone acetyltransferase; Q5AAJ8; purified Rtt109/Vps75, ThioGlo CoA-SH fluorescence, 4 h; inhibition, % at 34.9 µM; hit rate 0.16% among 330,000;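 active means inhibition of at least 50% in every replicate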
# Target sequence (Q5AAJ8 whole entry, looked up): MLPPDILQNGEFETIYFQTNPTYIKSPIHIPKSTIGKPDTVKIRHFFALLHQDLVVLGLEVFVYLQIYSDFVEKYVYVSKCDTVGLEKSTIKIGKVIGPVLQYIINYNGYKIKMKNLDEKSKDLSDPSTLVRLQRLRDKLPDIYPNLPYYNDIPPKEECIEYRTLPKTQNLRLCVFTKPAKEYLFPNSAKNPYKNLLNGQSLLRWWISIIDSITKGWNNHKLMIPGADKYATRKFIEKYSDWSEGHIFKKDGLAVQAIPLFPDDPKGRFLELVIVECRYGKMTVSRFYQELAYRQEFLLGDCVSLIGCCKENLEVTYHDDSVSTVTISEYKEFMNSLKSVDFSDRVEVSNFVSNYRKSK
# PRMT1 inh – PRMT1 (human) inhibition, primary screen | recombinant PRMT1, activity-based probe fluorescence polarization | inhibition, % at 2.79 µM | hit rate 1.3% among 370,000 | AID 652257;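 active means inhibition above about 21% made by adding two undisclosed values, limit read from the data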
# ABHD5-PLIN5 inh – ABHD5-PLIN5 protein interaction inhibition; Q00G26+Q8WTS1; Split G. princeps luciferase complementation, luminescence, 4 h; inhibition, % at 4 µM; hit rate 0.78% among 360,000; AID 602281;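 active means inhibition above the mean inhibition across every tested compound plus 3 SD, cut at about 22% in these data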;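 further: 0% = DMSO only wells and the 100% control is not disclosed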
# ALR H2O2 inh – blocks human ALR sulfhydryl oxidase activity; purified ALR, DTT oxidation, H2O2 HRP-luminol luminescence; inhibition, % (no concentration beside the values); hit rate 3.8% among 290,000; AID 485317;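 active means mean replicate inhibition above about 79%, with every replicate also reaching it, limit read from the data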
# Target sequence (P55789 whole entry, looked up): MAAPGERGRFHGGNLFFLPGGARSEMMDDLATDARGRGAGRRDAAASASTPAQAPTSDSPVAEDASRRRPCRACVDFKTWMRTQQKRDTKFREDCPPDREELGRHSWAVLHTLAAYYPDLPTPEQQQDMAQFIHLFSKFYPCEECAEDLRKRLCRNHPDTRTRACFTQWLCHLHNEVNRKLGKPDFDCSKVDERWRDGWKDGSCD
# LANA-H2B inh – blocks KSHV LANA binding to histone H2A/H2B | hit rate 0.6% among 320,000 | inhibition, % (concentration not given with the values) | Q9QR71 | cell-free LANA-H2A/H2B peptide, fluorescence polarization; in the data active means inhibition mostly above about 10%, no sharp cut-off; inactive means mostly below about 6.7%
# rCAG binder – binds r(CAG) RNA repeats | inhibition, % at 3 µM | r(CAG) RNA repeat, TO-PRO-1 dye displacement fluorescence | hit rate 1.3% among 370,000;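 active means inhibition above the plate cutoff, the mean of all test compounds on that plate plus 3 SD, cut at about 35% in these data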;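 further: 0% = DMSO alone and 100% = 100 µM mitoxantrone as full dye displacement; higher means more dye released from RNA so lower well fluorescence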
# Active calls of the source: *; . = not tested or not shown.
SMILES,Rtt109 HAT inh,PRMT1 inh,ABHD5-PLIN5 inh,ALR H2O2 inh,LANA-H2B inh,rCAG binder
Cc1ccc(-c2nn(-c3ccccc3)cc2C(=O)O)o1,.,.,.,12,6,.
Cc1c(CN2CCC(CO)(CCOc3ccccc3)CC2)[nH]c2c(Cl)cccc12,27,6,20,.,17*,3
Cc1cccc(C)c1-n1nnnc1C1(C)Cn2nccc2C(=O)N1Cc1ccc(F)cc1 (stereo not given),.,2,.,.,.,-2
CC(C)c1ccc(NC2CCCN(C(=O)CCc3cnn(C)c3)C2)cc1 (stereo not given),-3,-2,-2,98*,4,-10
OCCc1ccc(O)cc1,-5,-4,4,22,-2,1
N#CCCN(Cc1ccccc1)C(=S)NC(=O)c1ccccc1,-1,-1,-2,98*,4,2
Cc1ccc(NC2=CC(=O)CC(C)(C)C2)cc1F,-9,-2,-3,-7,-2,3
CC1(C)CC(=O)C=C(Nc2ccccc2NC(=O)c2cc(F)cc(F)c2)C1,.,-5,.,.,.,0
COC(=O)C1CN(Cc2ccccc2)CCS(=O)(=O)N1Cc1cn(Cc2ccc(Cl)cc2)nn1 (stereo not given),.,-1,.,.,.,4
O=C1N2CCc3ccccc3C2CS(=O)(=O)N1Cc1ccc(F)cc1 (stereo not given),.,-5,.,.,.,0
O=C(C1=C(O)C(=O)N(CCCN2CCOCC2)C1c1ccccn1)c1cc2ccccc2o1 (stereo not given),.,-2,3,12,28*,6
Nc1nc(-c2ccccc2)c(-c2ccccc2)o1,-9,-2,5,.,29*,1
N#Cc1cc(C(=O)c2cc(F)ccc2O)cn(-c2nccs2)c1=O,17,19,1,33,-7,-67
Nc1nc2cc3c(cc2cc1C(=O)NCCc1c[nH]c2ccccc12)OCO3,.,3,.,.,.,10
CCN1C(=O)/C(=C/c2cccs2)N(C)C1=S,-5,-1,-3,-19,2,-3
COC(=O)c1[nH]c2ccc(Cl)cc2c1NC(=O)Oc1ccccc1,-17,1,-5,100*,1,4
Cc1cccc(Nc2nc(-c3ccc(O)cc3O)cs2)n1,-4,3,-9,97*,-2,29
O=C(N[C@H](C(=O)N1CCC[C@H]1C(=O)NCCc1ccccc1Cl)c1ccccc1)c1ccc(Cl)c(Cl)c1,.,-4,.,.,.,6
Nn1c(SCC(=O)Nc2nc3ccccc3s2)nncc1=O,-6,0,-1,98*,-4,4
COC(=O)Cc1[nH]nc2c1C(c1cc(OC)c(OC)c(OC)c1)C(C#N)=C(N)O2 (stereo not given),1,0,2,.,-1,3
CCn1c(SCC(=O)N/N=C/c2cc(OC)c(O)c(OC)c2)nc2ccccc21,7,-4,1,99*,0,-2
COc1cc(/C=C2/NC(=O)N(Cc3ccccc3F)C2=O)ccc1Oc1ccc([N+](=O)[O-])cn1,-1,1,4,.,3,3
CC(=Nc1ccc(C)cc1)c1sc2ccccc2c1O,-9,25*,-6,4,-5,-1
Cc1ccc(CCNC(=O)CS(=O)Cc2nc(-c3cccc(C)c3)oc2C)cc1 (stereo not given),-10,0,-4,99*,4,2
Cc1nc2ccc(C(=O)O)cc2c2c1CC(C)S2 (stereo not given),3,7,-7,100*,-5,10
SMILES,Rtt109 HAT inh,PRMT1 inh,ABHD5-PLIN5 inh,ALR H2O2 inh,LANA-H2B inh,rCAG binder
O=C(O)CC1S/C(=N\N=C/c2ccccc2)N(c2ccc(O)cc2)C1=O (stereo not given),0,3,-4,5,13,6
Cn1c(SCC(=O)c2ccc3c(c2)OCO3)nnc1C1COc2ccccc2O1 (stereo not given),-4,22*,-7,-2,0,7
O=C(Nc1ccc(-c2ccco2)cc1)C1CCCN(Cc2ccc(CO)o2)C1 (stereo not given),6,5,12,-13,5,6
C=C(C)CC1Nc2ccccc2NC1CC(=C)C (stereo not given),10,6,1,99*,1,-3
COc1ccc(OC)c(S(=O)(=O)N2CCC(c3cn4ccccc4n3)CC2)c1,.,0,.,.,.,7
Cc1oc(-c2ccccc2F)nc1CS(=O)(=O)CC(=O)NC(C)CCc1ccccc1 (stereo not given),6,2,-7,-8,-1,-6
CCN=C1NC(c2ccccc2C(F)(F)F)C(C(=O)OC)=C(C)N1Cc1ccc(C(F)(F)F)cc1 (stereo not given),.,0,.,.,.,4
S=c1[nH]nc2n1CCCN2,-9,-2,0,95*,3,0
COc1ccc(-c2cnc(N)nc2-c2ccc(OCc3ccccc3)cc2O)cc1,-9,5,-5,-26,-3,6
CC1CCN(C(=O)CSc2nc(N)c(NC(=O)c3ccccc3)c(=O)[nH]2)CC1,-2,0,-4,-17,48*,1
O=C(CSc1nc2ccccc2[nH]1)N=Nc1c(O)[nH]c2ccccc12,.,6,1,96*,0,3
Cc1ccc(NC2(C#N)CCCC2)cc1,1,7,11,.,.,5
Nc1[nH]c(C(=O)c2ccccc2)c(-c2ccc3c(c2)OCO3)c1C(=O)NCCc1c[nH]c2ccccc12,.,-3,.,.,.,14
O=C(COC(=O)CSc1ccc([N+](=O)[O-])cc1)NC1CCCCCCC1,.,8,12,-9,3,-1
C=COC(=O)CSc1snc(SCC(=O)OC)c1C#N,17,0,4,99*,7,2
Cc1ccccc1-c1nc(CS(=O)(=O)CC(=O)NCc2ccc3c(c2)OCO3)c(C)o1,-2,3,-2,-1,-2,2
O=C(C1CCCC1)N1CCCC(Nc2ccccc2)C1 (stereo not given),-5,-3,-8,99*,3,-7
COc1ccc(C(=O)O)cc1S(=O)(=O)Nc1cc(Cl)ccc1N1CCOCC1,-2,-1,5,.,.,5
COc1ccc(CNC(=O)c2sc(=S)n(-c3ccccc3)c2N)cc1,4,21*,-5,46,3,-5
O=C(O)/C(=C\c1ccco1)NC(=O)c1ccccc1,1,13,-1,97*,2,2
COc1ccc(S(=O)(=O)N2CCC(C(=O)N(C)Cc3ccc(C)o3)CC2)cc1OC,1,24*,21,3,1,8
CCC(C)Nc1nc(-c2ccc3c(c2)NC(=O)CO3)cs1 (stereo not given),-2,3,-16,98*,3,10
COC(=O)[C@]12C[C@H](CC(=O)NCc3cccc4ccccc34)C(=O)N(Cc3cccc4ccccc34)C1=C[C@H](C(C)C)O[C@@H]2C1CC1,.,-4,.,.,.,8
